# Screening data as filed in PubChem.
# In the library only some 28% were active in any assay of this set; here they are far more common.
# CYP2C9 activ = increases human cytochrome P450 2C9 activity; actives 1.4% (n = 96,000); P11712; recombinant CYP2C9, luciferin-H conversion, luminescence; hits give high values; factor 1 = untreated enzyme, 0 = blocked; AID 1024; activation factor at 5 µM;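 active means activation factor of 2 or more for CYP2C9 at a 5 µM dose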;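 further: 0 = sulfaphenazole-blocked wells and 1 = vehicle-only wells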
# CYP2C19 inh = human CYP2C19 inhibition; P33261; CYP2C19 Supersomes, luciferin-H EGE luminescence, 30 min; inhibition, % at 5 µM; actives 21% (n = 96,000);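 active means CYP2C19 inhibition above a set limit at 5 µM in the primary screen, cut at about 50% in these data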;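 further: plate controls were negative control wells for no effect and 2.5 mM tranylcypromine positive control for full effect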
# Target sequence (P33261 whole entry, looked up): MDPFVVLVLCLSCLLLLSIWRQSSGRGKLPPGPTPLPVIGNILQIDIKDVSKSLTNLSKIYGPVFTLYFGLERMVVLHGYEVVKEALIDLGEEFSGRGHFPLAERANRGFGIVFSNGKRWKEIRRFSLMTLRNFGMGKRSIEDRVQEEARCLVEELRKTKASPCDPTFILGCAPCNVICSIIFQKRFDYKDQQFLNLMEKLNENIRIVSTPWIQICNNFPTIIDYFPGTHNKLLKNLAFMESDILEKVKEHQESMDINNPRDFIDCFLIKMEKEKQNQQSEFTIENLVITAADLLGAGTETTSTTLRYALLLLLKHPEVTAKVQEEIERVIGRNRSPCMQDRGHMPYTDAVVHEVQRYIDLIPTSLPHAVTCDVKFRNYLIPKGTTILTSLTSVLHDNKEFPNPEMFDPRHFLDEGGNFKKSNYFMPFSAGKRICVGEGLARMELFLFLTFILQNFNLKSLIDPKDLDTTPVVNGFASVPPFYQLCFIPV
# CYP2C9 inhib = blocks human cytochrome P450 2C9. P11712. CYP2C9 Supersomes, luciferin-H conversion, luminescence. inhibition, % at 5 µM. actives 20% (n = 96,000);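 active means blocking of liver enzyme CYP2C9 beyond about 50% at 5 µM, limit read from the data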
# CYP2C19 act = increases human CYP2C19 enzyme activity. P33261. recombinant CYP2C19, luciferin-H EGE luminescence; hits give high values; 0 = fully inhibited enzyme, 1 = untreated enzyme. activation factor at 5 µM. 96,000 tested, under 10 active. AID 1025;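 active means activation factor of at least 2 at 5 µM in the primary screen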;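 further: 0 = wells with 2.5 mM tranylcypromine and 1 = vehicle-only wells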
# CD11b adhes enh = enhancers of human CD11b/CD18 binding to fibrinogen. P05107+P11215. K562 CD11b/CD18 adhesion to fibrinogen, ATPlite luminescence. activation, % at 10 µM. actives 0.07% (n = 93,000);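 active means 10 µM primary screen giving 50% or more activity, confirmed by 40% or more on retest at that dose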
# CD11b adhes inh = inhibitors of human CD11b/CD18 binding to fibrinogen; actives 0.54% (n = 93,000); K562 CD11b/CD18 adhesion to fibrinogen, ATPlite luminescence; Mn2+ added to activate the integrin; inhibition, % at 10 µM; AID 1497;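 active means primary inhibition of 50% or more at 10 µM, then 40% or more on retest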
# * marks the source's active call; other numbers are inactive results; · = no result given.
SMILES,CYP2C9 activ,CYP2C19 inh,CYP2C9 inhib,CYP2C19 act,CD11b adhes enh,CD11b adhes inh
CCOc1ccc(N(CC)C(=O)COc2cc(=O)n(CC)c3ccccc23)cc1,0.1,70*,94*,0.3,6,9
Cc1ccc(SCCNC(=O)c2ccc(C)c(S(=O)(=O)Nc3cccc(C)c3)c2)cc1,0.3,62*,71*,0.4,-8,4
Cc1ccc(S(=O)(=O)N2CCN(C(=O)c3cccc(F)c3)CC2)cc1,1,28,3,0.7,1,-9
CC(=O)C1=C(C)NC(SCC(=O)c2ccc(C)cc2)=C(C#N)C1c1ccco1 (configuration not stated),0,99*,96*,0,·,·
COc1ccc(OCC(=O)O/N=C(\N)Cc2ccc(Cl)cc2Cl)cc1,1,10,0,0.9,-4,8
Cc1ccccc1NS(=O)(=O)c1ccc(C2CNC(=O)C2)cc1 (configuration not stated),0.5,56*,47,0.4,3,10
COC(=O)C1=C(C)NC(=O)CC1c1ccccc1F (configuration not stated),0.7,26,32,0.7,2,6
Cc1nc(CS(=O)(=O)c2ccccc2)cc(Sc2ccc(Cl)cc2)n1,1.3,-24,-29,1.2,2,-3
CC(=O)c1cccc(NC(=O)C2CC(c3ccc(F)cc3)=NO2)c1 (configuration not stated),0.7,68*,28,0.3,-1,-10
Cn1c(=O)n(C)c2cc([N+](=O)[O-])c(N3CCN(S(=O)(=O)c4ccc5ccccc5c4)CC3)cc21,0.6,73*,40,0.3,-3,-14
CCOC(=O)c1c(C)n(C)c2ccc(OC)c(NC(=O)c3cccs3)c12,0.9,-10,12,1.1,0,1
COc1ccc(NS(=O)(=O)c2ccc(NS(=O)(=O)c3ccc(SC)cc3)cc2)c(OC)c1,0.2,20,83*,0.8,-2,-7
Cc1cc(C)nc(NC2=NC3CCCCC3N2)n1 (configuration not stated),1,-1,1,1,-2,9
Cc1ccc(-c2csc(C3C(N)=NC(S)=C(C#N)C34CCCCC4)n2)cc1 (configuration not stated),0.1,50,89*,0.5,14,-1
COc1ccc(-n2c(O)c(/C=N/n3cnnc3)c3ccccc3c2=O)cc1,0.3,-7,75*,1.1,-2,-2
COc1ccccc1-c1nc(C#N)c(N2CCCCCC2)o1,1.3,23,-25,0.8,-2,35
CC(=O)c1cccc(NC(=O)C2CCN(S(=O)(=O)c3ccc(F)cc3)CC2)c1,0.4,53*,63*,0.5,-6,-1
CCN(CC)CC(O)COc1ccccc1C(=O)CCc1ccccc1 (configuration not stated),0.7,60*,28,0.4,-3,0
Cc1ccc(C(=O)Nc2cc3c(oc2=O)CCCC3=O)cc1,0.9,-1,9,1,·,·
COc1ccc(S(=O)(=O)N2CCC(C(=O)N3CCc4ccccc4C3)CC2)cc1C,0.7,50,32,0.5,-1,4
CCOC(=O)c1c(C)oc2cc(Br)c(OC(=O)N3CCOCC3)cc12,0.5,76*,51*,0.2,-2,-5
Cc1c2cnn(CC(=O)Nc3cccc(C(F)(F)F)c3)c(=O)c2c(C)n1Cc1ccccc1F,·,·,·,·,1,-10
COc1ccccc1OCC(=O)Nc1sc2c(c1C(=O)NCC1CCCO1)CCC2 (configuration not stated),0,52*,96*,0.5,0,-5
CCOC(=O)c1sc(C)c2c1NC(C)(c1ccccc1)NC2=O (configuration not stated),0.3,18,68*,0.8,-3,3
COc1ccccc1CNC(=O)c1csc(Cc2ccc(Cl)cc2)n1,0.4,60*,56*,0.4,·,·
SMILES,CYP2C9 activ,CYP2C19 inh,CYP2C9 inhib,CYP2C19 act,CD11b adhes enh,CD11b adhes inh
Cc1ccc(NC2CC(=O)N(Cc3ccccc3)C2=O)cc1 (configuration not stated),1.5,68*,-46,0.3,3,-3
COc1ccc(-c2nc(N)nc(C)c2Oc2ccccc2Br)c(O)c1,0.1,85*,94*,0.1,3,20
O=C(NC1CCCCCCC1)c1c(O)c2ccccc2[nH]c1=O,0.9,14,5,0.9,10,-16
Clc1ccccc1-c1ccc(/C=N/n2cnnc2)o1,1,62*,3,0.4,0,-7
COc1ccc(C2C(C(=O)OCC(=O)Nc3ccc(C)cc3)CCC(=O)N2c2ccc(OC)cc2)cc1 (configuration not stated),0.3,75*,74*,0.2,0,-43
Cc1cc(C)c(S(C)(=O)=O)c(S(=O)(=O)c2ccc(Cl)cc2)n1,0.6,29,37,0.7,-4,42
O=C(CSc1nc2ccccc2o1)Nc1ccc(Cl)cc1,0.5,24,50,0.8,-1,1
CC#CCCCC(=O)Nc1ccccc1C(=O)O,0.8,-9,23,1.1,-2,-8
CN(C)S(=O)(=O)N1CCN(Cc2ccccc2)CC1,0.8,93*,25,0.1,-3,6
COc1cccc(C2=Nn3c(nnc3-c3ccccc3O)SC2)c1,0.3,43,69*,0.6,35,-16
CCOC(=O)c1cnc2c(OC)cccc2c1N1CCN(c2ccc(OC)cc2)CC1,0.3,67*,73*,0.3,3,-22
CCOC(=O)c1c(NC(=O)OC)sc(C(=O)N(C)C)c1C,0.5,24,54*,0.8,-4,-19
O=C(O)CCCC(=O)Nc1ccc(C(=O)NCc2cccnc2)cc1,1.1,2,-7,1,-2,-12
CC1CCc2c(C(=O)NCCCN3CCOCC3)csc2C1 (configuration not stated),1.1,-1,-6,1,-5,5
O=C(COC(=O)C1=COCCO1)Nc1ccc2c(c1)OCO2,1.1,-6,-6,1.1,-3,0
Cc1noc(C)c1C(=O)NCCc1ccccc1,1.1,5,-8,0.9,-3,1
COc1ccc(OC)c(/C=N/NC(=O)c2csc3ccccc23)c1,1,-3,-4,1,·,·
CC(C)c1ccc(OCC(O)CN2CCN(c3ccccc3)CC2)cc1 (configuration not stated),0.9,35,12,0.7,2,-2
O=C(Nc1ccccc1N1CCN(C(=O)c2ccc(Cl)cc2)CC1)c1cccnc1,0.1,88*,93*,0.1,17,-8
COc1ccc(NC(=O)/C(=C\c2ccc3c(c2)OCO3)NC(C)=O)cc1,·,·,·,·,-4,4
Cc1ccc(CC(=O)NCc2ccc3c(c2)OCO3)cc1,0.5,34,48,0.7,1,2
CCOC(=O)C1C(=O)C=C(c2ccc(C)cc2)CC1c1ccco1 (configuration not stated),0.2,54*,80*,0.5,·,·
Cc1ccc(CNC(=O)Cn2c(=O)oc3ccccc32)o1,1,24,0,0.8,-1,-3
CCOc1cc(CNCCO)cc(Br)c1OCc1cccs1,1,45,4,0.6,·,·
COc1ccccc1CNC(=O)COC(=O)Cc1ccc(Cl)cc1,·,·,·,·,4,3
CCC(C)NC(=O)Cn1cnc2sc(C)cc2c1=O (configuration not stated),0.9,7,12,0.9,·,·
